HTR5A ag ctr = activates human HTR5A in OPRM1-OPRD1 agonist counter-screen; 340,000 compounds, 0.61% hits; activation, % at 9.3 µM; HTR5A agonist assay, luminescence, cell-based; in the data active means activation mostly above about 9.5%, no sharp cut-off; inactive means mostly below about 7.6%;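 further: 0% = cells with vehicle only and 100% = reference agonist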
Target sequence (P47898 whole entry, looked up): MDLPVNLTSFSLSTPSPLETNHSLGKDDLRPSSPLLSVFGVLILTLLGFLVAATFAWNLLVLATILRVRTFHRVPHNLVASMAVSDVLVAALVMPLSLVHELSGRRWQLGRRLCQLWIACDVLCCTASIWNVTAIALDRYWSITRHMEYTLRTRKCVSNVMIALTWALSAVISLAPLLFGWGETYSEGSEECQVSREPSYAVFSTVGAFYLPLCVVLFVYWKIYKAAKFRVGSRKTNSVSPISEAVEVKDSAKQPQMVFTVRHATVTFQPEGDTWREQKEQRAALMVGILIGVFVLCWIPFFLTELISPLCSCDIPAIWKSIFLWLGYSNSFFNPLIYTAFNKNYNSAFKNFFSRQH
MOR-DOR ag-1 = OPRM1-OPRD1 heterodimerization agonism; P35372+P41143; cells, luminescence; activation, % at 9.3 µM; 340,000 compounds, 0.3% hits; in the data active means activation above about 18%;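 further: 0% = vehicle-treated cells and 100% = reference agonist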
MOR-DOR inv ag-1 = mu-delta opioid heterodimer inverse agonism. inhibition, % at 9.3 µM. P35372+P41143. cell-based MOR-DOR heterodimer luminescence. 340,000 compounds, 0.21% hits; in the data active means inhibition above about 22%, passing the limit was not always enough;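 further: 0% = cells with DMSO and 100% = wells without cells with DMSO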
HTR5A inv ctr = counter-screen for OPRM1-OPRD1 inverse agonists: human HTR5A inverse agonism; 340,000 compounds, 0.083% hits; HTR5A cell line, luminescence; inhibition, % at 9.3 µM; P47898; in the data active means inhibition mostly above about 23%, no sharp cut-off; inactive means mostly below about 18%;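 further: 0% = cells with DMSO and 100% = no-cell wells with DMSO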
MOR-DOR inv ag-2 = opioid heterodimer inverse agonism, HTR5A counter-screen. U2OS counter-screen cells, complementation luminescence. shares compounds with HTR5A inv ctr. inhibition, % at 9.3 µM. AID 504912. 190 tested, under 10 active;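 further: 0% = cells with DMSO and 100% = wells without cells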
HTR5A inv conf = confirmation of human HTR5A inverse agonists. shares compounds with HTR5A inv ctr. HTR5A-expressing cells, inverse agonism, luminescence. inhibition, % at 9.3 µM. 190 tested, under 10 active. AID 504916;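 further: 0% = cells with DMSO and 100% = no cells with DMSO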
MOR-DOR ag-2 = promotes OPRM1-OPRD1 heterodimerization in HTR5A counter-screen; shares compounds with HTR5A ag ctr; U2OS counter-screen cells, complementation luminescence, 3 h; activation, % at 9.3 µM; 800 compounds, 13% hits; AID 504913; in the data active means activation above about 18%
HTR5A ag confirm = HTR5A (human) agonism, confirmation. HTR5A agonist cell assay, luminescence. shares compounds with HTR5A ag ctr. activation, % at 9.3 µM. 800 compounds, 17% hits; in the data active means activation above about 17%;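 further: 0% = cells with vehicle only and 100% = full reference agonist response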
Active calls of the source: *; i = inactive; · = no result given. Rows were chosen to be rich in hits. Some 1.1% of all compounds tested hit in one or more screens of this group. Unless noted, how the calls were made is not given here.

SMILES	HTR5A ag ctr	MOR-DOR ag-1	MOR-DOR inv ag-1	HTR5A inv ctr	MOR-DOR inv ag-2	HTR5A inv conf	others
Cc1ccccc1-c1cc(C(=O)Nc2sc(C)c(C)c2C(N)=O)c2ccccc2n1	17*	-1	5	-45	·	·	MOR-DOR ag-2=5;HTR5A ag confirm=-2
O=[N+]([O-])c1ccc(/C=N/Nc2ccc3ccccc3c2)o1	-11	7	-51	28*	-71	18
O=C(NC12CC3CC(CC(C3)C1)C2)c1c(Cl)cccc1Cl	5	-2	12	-17	·	·
O=C1/C(=C/c2ccccc2)N=C(N2CCOCC2)N1c1cccc(Cl)c1	2	-1	7	33*	-24	4
C/C(=N\OC(=O)C1CC1)C1CC1c1ccc(F)cc1 (stereo unspecified)	-3	0	0	4	·	·
Cc1ccc(S(=O)(=O)N2CCN(C(=O)CN3C(=O)c4ccc([N+](=O)[O-])cc4C3=O)CC2)c(C)c1	-8	5	-30	10	·	·
O=C(NCCc1c[nH]c2ccccc12)C(=O)NCC(c1cccnc1)N1CCN(c2ccccc2)CC1 (stereo unspecified)	23*	1	-6	-137	·	·	MOR-DOR ag-2=2;HTR5A ag confirm=40*
Cc1ccccc1C1c2[nH]c3ccccc3c2C[C@H]2C(=O)N(C3CCN(Cc4ccccc4)CC3)CC(=O)N12 (stereo partly specified)	-9	2	-11	32*	-22	-3
CCN(CC)C(=O)c1cc(-c2ccc3c(c2)OCO3)on1	1	-4	17	-5	·	·
c1ccc(-c2csc(Nc3ncccn3)n2)cc1	5	4	-20	1	·	·
Cc1cc(C)c(S(=O)(=O)N2CCN(C(=O)CCn3nc(C)c(C)c3C)CC2)c(C)c1	16*	0	0	-47	·	·	MOR-DOR ag-2=1;HTR5A ag confirm=1
Cc1cc(C)c(S(=O)(=O)Nc2ccc(-c3cn4ccccc4n3)cc2)c(C)c1	14*	4	-16	-19	·	·	MOR-DOR ag-2=1;HTR5A ag confirm=40*
CCCOP(=O)(c1ccc(N(C)C)cc1)C(O)c1ccc(Br)cc1 (stereo unspecified)	1	-3	17	-5	·	·
CC1CCc2sc3ncnc(N4CCN(CCO)CC4)c3c2C1 (stereo unspecified)	4	-1	3	-15	·	·
O=C(CN1CCN(S(=O)(=O)c2ccc(F)cc2)CC1)NC1CCCC1	0	-1	7	35*	-17	6
COCCCNc1oc(/C=C/c2ccccc2)nc1C#N	-1	-1	5	3	·	·
O=C(NN1C(=O)/C(=C/c2ccc(O)c([N+](=O)[O-])c2)SC1=S)c1ccccc1Cl	-3	-5	26	28*	-71	1
NS(=O)(=O)c1ccc(N=Nc2c[nH]c(=O)c(O)c2)cc1	-9	-4	19	32*	16	29
COC(=O)c1ccc(NC(=O)c2cc[n+](Cc3ccccc3)cc2)cc1	15*	-2	8	-13	·	·	MOR-DOR ag-2=0;HTR5A ag confirm=3
Cc1n[nH]c(=S)n(NC(=O)CC(=O)Nn2c(=S)[nH]nc(C)c2=O)c1=O	-24	3	-17	65*	-85	16
O=C(CCSc1ccccn1)Nc1ccc(Br)cc1	-1	-1	3	6	·	·
Cc1ccc(NC(=S)N/N=C2/CCCCc3ccccc32)cc1	-15	0	-3	44*	-231	-44
COc1ccc(Cl)cc1NC(=O)C(C)OC(=O)C1=NNC(=O)CC1 (stereo unspecified)	3	-1	5	-8	·	·
O=C(OCC12CC3CC(CC(C3)C1)C2)c1ccc(NCc2cc(O)ccc2O)cc1	17*	11	-54	-67	·	·	MOR-DOR ag-2=44*;HTR5A ag confirm=4
Cc1cc(SCc2ccc([N+](=O)[O-])cc2)nc(=O)[nH]1	4	-1	3	-13	·	·
SMILES	HTR5A ag ctr	MOR-DOR ag-1	MOR-DOR inv ag-1	HTR5A inv ctr	MOR-DOR inv ag-2	HTR5A inv conf	others
COCCn1c(SCC(=O)NNC(=O)c2cc(Cl)ccc2OC)nnc1-c1ccncc1	-18	-1	6	43*	-24	-154
O=C(NC1CCCC1)c1ccc(COc2ccccc2Br)o1	3	1	-4	-7	·	·
COc1ccc(-c2cn3c(C)c(C(=O)Nc4ccncc4)sc3n2)cc1	3	1	-6	-24	·	·
COc1ccc(CN2C(=O)C(Cc3ccccc3)Nc3ncnc(N4CCN(c5ccccc5)CC4)c32)cc1 (stereo unspecified)	-15	-9	41	44*	21	55*
Cc1ccc2ccc(C(Nc3cccc(C(F)(F)F)c3)c3cccnc3)c(O)c2n1 (stereo unspecified)	-32	4	-24	89*	-11	-13
Cc1c(C(=O)N(Cc2ccccc2)C2CCS(=O)(=O)C2)oc2ccccc12 (stereo unspecified)	13	2	-13	-41	·	·
COc1cccc(NC(=O)CN2C(=O)NC(C)(CC(C)C)C2=O)c1 (stereo unspecified)	-1	-1	4	-17	·	·
COCCCNC(=O)c1ccc2c(=O)n(Cc3ccc4c(c3)OCO4)c(=S)[nH]c2c1	3	-1	4	57*	-3	-13
N#Cc1cccnc1Nc1ccc(Cl)cc1	8	-2	9	-22	·	·
CCOc1ccc(C(=O)Nc2ccc(NC(=O)c3ccco3)c(Cl)c2)cc1Br	19*	16	-84	-83	·	·	MOR-DOR ag-2=40*;HTR5A ag confirm=4
O=C(/C=C/c1cccc([N+](=O)[O-])c1)NCCSCc1ccc(Cl)cc1	-1	-1	3	13	·	·
Cc1cccc(Cn2c(=O)oc3ccc(C)cc32)c1	1	2	-10	-4	·	·
CCOC(=O)c1ccccc1Nc1cn(C(C)=O)c2ccccc12	-3	-2	9	8	·	·
O=C(Nc1ccc(N2CCN(C(=O)c3ccc(Cl)cc3)CC2)cc1)c1ccc(Br)o1	-3	-1	5	8	·	·
COc1ccc(C2C(C(=O)c3ccc(C)o3)=C(O)C(=O)N2Cc2cccnc2)cc1 (stereo unspecified)	15*	-2	14	5	·	·	MOR-DOR ag-2=182*;HTR5A ag confirm=4
Cc1ccccc1OCCC(=O)OCC(=O)N(C)c1c(N)n(Cc2ccccc2)c(=O)[nH]c1=O	1	-2	12	15	·	·
CCN1c2ccccc2S(=O)(=O)c2ccccc21	-10	-4	17	34*	2	-5
C/C(=N\Nc1nc(N2CCOCC2)nc(N2CCOCC2)n1)c1cccs1	-8	-3	18	23*	-17	-7
Cc1cc(C)c(NC(=O)COc2ccccc2C(=O)Nc2ccc3c(c2)oc2ccccc23)c(C)c1	1	-3	14	-24	·	·
COc1ccccc1NC(=O)CSc1n[nH]c(-c2ccccn2)n1	-15	-1	4	39*	-63	-2
